# Data taken from paper PMC7862700, “An all-to-all approach to the identification of sequence-specific readers for epigenetic DNA modifications on cytosine”.
# Assays:
# Assay in all cases: DAPPL (digital affinity profiling via proximity ligation, sequencing); 10 mM Tris-HCl pH 7.5, 50 mM NaCl, 1 mM DTT, 4% glycerol, room temperature, 30 min; GST-TFs on glutathione beads, 16-mer random dsDNA library, 0.1% formaldehyde crosslink after washing; high values mean tight binding
# [1] = target: T1, FEV (Homo sapiens, UniProt Q99581 1-238); settings: protein: recombinant; tags: N-terminal GST; dsDNA, one strand shown
# T1 sequence: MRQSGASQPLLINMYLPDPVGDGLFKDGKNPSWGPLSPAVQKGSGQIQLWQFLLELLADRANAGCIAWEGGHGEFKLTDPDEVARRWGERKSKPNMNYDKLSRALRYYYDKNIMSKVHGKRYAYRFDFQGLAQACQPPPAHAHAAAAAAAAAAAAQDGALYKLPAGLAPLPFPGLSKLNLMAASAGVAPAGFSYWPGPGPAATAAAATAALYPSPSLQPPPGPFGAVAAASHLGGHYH
# Outline: (§1)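 Binding signal is each hexamer's read frequency for a factor divided by its frequency in the tag-only sample. The factors were GST-fused human transcription factors from yeast, captured on glutathione beads, DNA-barcoded and pooled with that sample. Pools were incubated with 200 nmole of a random double-stranded 16-mer DNA library in Tris/NaCl/DTT/glycerol buffer at room temperature for 30 min, then washed, crosslinked with 0.1% formaldehyde, proximity-ligated with BsaI/T4 ligase (1 h, 37 °C), PCR-amplified and sequenced on an Illumina NextSeq500.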
# [2] = target: ETV5 (Homo sapiens, UniProt P41161 1-510); settings: protein: recombinant; tags: N-terminal GST; dsDNA, one strand shown
# Outline: as §1
# [3] = target: HSF1 (Homo sapiens, UniProt Q00613 1-529); settings: protein: recombinant; tags: N-terminal GST; chain copies: 3; dsDNA, one strand shown
# Outline: as §1
# [4] = target: T2, SPIC (Homo sapiens, UniProt Q8N5J4 1-248); settings: protein: recombinant; tags: N-terminal GST; dsDNA, one strand shown
# T2 sequence: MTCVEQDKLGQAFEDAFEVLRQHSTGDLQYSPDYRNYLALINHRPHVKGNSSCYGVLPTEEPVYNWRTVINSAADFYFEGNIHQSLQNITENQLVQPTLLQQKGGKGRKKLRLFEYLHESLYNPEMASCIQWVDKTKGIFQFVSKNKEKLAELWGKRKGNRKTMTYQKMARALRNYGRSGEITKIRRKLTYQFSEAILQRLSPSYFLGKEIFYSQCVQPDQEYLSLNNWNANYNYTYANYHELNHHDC
# Outline: as §1
# [5] = target: ELF4 (Homo sapiens, UniProt Q99607 1-663); settings: protein: recombinant; tags: N-terminal GST; dsDNA, one strand shown
# Outline: as §1
# [6] = target: T3, ELK4 (Homo sapiens, UniProt P28324-2 1-405); settings: protein: recombinant; tags: N-terminal GST; dsDNA, one strand shown
# T3 sequence: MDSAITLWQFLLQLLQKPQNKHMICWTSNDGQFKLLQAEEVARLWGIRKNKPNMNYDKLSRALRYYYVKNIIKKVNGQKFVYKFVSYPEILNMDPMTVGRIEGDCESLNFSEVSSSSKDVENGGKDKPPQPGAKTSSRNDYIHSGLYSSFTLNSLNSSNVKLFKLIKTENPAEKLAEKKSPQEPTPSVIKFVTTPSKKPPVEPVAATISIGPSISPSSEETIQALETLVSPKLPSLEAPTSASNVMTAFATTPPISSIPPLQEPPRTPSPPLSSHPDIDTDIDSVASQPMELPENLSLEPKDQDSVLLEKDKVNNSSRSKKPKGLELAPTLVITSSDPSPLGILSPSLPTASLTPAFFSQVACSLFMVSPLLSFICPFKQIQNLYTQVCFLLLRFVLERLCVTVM
# Outline: as §1
# [7] = target: T4, ETV2 (Homo sapiens, UniProt O00321 1-342); settings: protein: recombinant; tags: N-terminal GST; dsDNA, one strand shown
# T4 sequence: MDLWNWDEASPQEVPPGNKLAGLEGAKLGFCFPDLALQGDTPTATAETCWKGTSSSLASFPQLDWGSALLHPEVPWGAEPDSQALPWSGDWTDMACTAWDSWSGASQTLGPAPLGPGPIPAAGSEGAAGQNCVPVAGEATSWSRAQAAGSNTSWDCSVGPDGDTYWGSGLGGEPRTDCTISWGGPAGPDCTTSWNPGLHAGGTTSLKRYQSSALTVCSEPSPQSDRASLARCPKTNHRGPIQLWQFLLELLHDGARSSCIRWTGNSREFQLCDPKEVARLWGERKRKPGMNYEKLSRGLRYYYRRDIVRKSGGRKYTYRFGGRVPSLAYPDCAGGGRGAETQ
# Outline: as §1
# [8] = target: T5, ELF3 (Homo sapiens, UniProt P78545 1-371); settings: protein: recombinant; tags: N-terminal GST; dsDNA, one strand shown
# T5 sequence: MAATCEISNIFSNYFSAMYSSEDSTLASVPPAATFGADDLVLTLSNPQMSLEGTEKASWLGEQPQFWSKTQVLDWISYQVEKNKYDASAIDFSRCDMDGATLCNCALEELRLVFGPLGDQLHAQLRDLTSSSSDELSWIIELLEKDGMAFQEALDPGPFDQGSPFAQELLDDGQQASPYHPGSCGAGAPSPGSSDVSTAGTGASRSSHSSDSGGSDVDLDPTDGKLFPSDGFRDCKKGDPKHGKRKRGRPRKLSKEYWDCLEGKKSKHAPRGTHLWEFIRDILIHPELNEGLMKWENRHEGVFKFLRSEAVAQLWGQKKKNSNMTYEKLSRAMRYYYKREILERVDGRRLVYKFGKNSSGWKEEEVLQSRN
# Outline: as §1
# [9] = target: CRX (Homo sapiens, UniProt O43186 1-299); settings: protein: recombinant; tags: N-terminal GST; dsDNA, one strand shown
# Outline: as §1
# [10] = target: ETV1 (Homo sapiens, UniProt P50549 1-477); settings: protein: recombinant; tags: N-terminal GST; dsDNA, one strand shown
# Outline: as §1
# [11] = target: T6, ERF (Homo sapiens, UniProt P50548 1-548); settings: protein: recombinant; tags: N-terminal GST; dsDNA, one strand shown
# T6 sequence: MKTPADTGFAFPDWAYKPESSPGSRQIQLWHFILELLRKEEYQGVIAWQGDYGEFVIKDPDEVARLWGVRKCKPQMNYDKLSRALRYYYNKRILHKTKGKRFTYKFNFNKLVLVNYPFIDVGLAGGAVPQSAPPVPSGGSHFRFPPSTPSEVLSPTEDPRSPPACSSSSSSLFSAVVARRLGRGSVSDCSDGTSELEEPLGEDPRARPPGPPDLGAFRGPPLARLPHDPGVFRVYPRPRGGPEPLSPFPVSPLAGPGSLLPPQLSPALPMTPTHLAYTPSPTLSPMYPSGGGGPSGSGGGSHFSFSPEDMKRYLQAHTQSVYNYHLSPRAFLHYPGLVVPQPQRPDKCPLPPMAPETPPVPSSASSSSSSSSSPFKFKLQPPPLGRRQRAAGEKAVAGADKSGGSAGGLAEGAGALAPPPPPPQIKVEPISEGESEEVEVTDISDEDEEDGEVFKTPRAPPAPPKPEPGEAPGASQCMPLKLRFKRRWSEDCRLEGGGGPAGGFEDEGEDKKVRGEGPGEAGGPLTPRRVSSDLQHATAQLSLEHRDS
# Outline: as §1
# [12] = target: T7, ETV3L (Homo sapiens, UniProt Q6ZN32 1-361); settings: protein: recombinant; tags: N-terminal GST; dsDNA, one strand shown
# T7 sequence: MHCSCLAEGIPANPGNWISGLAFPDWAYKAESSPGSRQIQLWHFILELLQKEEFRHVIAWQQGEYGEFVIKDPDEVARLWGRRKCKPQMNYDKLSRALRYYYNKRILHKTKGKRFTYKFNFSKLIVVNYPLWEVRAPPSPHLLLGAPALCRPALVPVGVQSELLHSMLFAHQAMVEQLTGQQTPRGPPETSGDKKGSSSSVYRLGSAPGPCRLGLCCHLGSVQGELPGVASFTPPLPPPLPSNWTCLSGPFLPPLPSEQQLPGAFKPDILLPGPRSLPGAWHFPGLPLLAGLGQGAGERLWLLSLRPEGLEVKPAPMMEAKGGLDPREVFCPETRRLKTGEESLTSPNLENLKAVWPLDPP
# Outline: as §1
# [13] = target: T8, ETS2 (Homo sapiens, UniProt P15036 1-469); settings: protein: recombinant; tags: N-terminal GST; dsDNA, one strand shown
# T8 sequence: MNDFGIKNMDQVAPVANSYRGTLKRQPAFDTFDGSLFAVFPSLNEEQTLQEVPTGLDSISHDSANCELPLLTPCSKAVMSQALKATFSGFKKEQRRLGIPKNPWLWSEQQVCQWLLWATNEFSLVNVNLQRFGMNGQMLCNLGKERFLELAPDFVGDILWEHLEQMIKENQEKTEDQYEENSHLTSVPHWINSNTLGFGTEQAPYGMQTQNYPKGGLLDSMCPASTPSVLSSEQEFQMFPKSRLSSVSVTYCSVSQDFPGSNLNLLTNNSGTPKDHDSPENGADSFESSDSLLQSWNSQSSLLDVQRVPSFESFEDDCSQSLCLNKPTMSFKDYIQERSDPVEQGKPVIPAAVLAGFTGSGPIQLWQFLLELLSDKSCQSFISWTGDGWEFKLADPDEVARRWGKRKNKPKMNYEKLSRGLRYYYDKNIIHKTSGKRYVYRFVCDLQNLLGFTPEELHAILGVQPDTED
# Outline: as §1
# [14] = target: T9, SPDEF (Homo sapiens, UniProt O95238 1-335); settings: protein: recombinant; tags: N-terminal GST; dsDNA, one strand shown
# T9 sequence: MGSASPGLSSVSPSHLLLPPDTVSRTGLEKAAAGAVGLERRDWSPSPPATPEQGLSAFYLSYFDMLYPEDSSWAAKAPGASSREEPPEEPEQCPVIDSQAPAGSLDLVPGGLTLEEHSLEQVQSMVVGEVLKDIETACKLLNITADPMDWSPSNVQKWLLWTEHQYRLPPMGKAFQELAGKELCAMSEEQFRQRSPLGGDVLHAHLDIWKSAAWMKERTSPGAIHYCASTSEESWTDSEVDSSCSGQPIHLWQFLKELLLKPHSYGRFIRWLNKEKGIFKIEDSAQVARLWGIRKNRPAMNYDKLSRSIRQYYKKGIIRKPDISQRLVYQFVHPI
# Outline: as §1
# [15] = target: T10, ETV7 (Homo sapiens, UniProt Q9Y603 1-341); settings: protein: recombinant; tags: N-terminal GST; dsDNA, one strand shown
# T10 sequence: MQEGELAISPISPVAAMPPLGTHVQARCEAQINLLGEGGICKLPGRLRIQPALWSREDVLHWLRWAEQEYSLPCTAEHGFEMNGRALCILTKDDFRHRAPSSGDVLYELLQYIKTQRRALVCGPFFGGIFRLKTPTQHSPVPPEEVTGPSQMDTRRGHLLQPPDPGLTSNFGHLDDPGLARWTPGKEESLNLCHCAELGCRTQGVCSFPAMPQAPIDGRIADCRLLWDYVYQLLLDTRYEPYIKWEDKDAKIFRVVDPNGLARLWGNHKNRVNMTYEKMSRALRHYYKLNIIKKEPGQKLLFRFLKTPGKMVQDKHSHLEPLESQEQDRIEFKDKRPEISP
# Outline: as §1
# [16] = target: T11, ELF5 (Homo sapiens, UniProt Q9UKW6-2 1-255); settings: protein: recombinant; tags: N-terminal GST; dsDNA, one strand shown
# T11 sequence: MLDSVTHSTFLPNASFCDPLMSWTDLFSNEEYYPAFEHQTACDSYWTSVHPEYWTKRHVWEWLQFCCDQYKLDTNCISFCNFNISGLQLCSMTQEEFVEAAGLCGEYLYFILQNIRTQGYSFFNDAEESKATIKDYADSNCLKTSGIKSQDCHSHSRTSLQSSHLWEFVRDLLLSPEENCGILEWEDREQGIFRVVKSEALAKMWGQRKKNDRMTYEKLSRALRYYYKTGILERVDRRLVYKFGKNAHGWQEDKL
# Outline: as §1
# [17] = target: T12, ETV3 (Homo sapiens, UniProt P41162-2 1-143); settings: protein: recombinant; tags: N-terminal GST; dsDNA, one strand shown
# T12 sequence: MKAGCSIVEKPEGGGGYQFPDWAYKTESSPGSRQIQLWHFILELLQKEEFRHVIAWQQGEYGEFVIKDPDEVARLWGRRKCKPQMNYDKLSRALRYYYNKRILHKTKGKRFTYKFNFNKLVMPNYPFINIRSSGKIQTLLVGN
# Outline: as §1
# [18] = target: ETV6 (Homo sapiens, UniProt P41212 1-452); settings: protein: recombinant; tags: N-terminal GST; dsDNA, one strand shown
# Outline: as §1
# Chain of CRX (O43186 whole entry): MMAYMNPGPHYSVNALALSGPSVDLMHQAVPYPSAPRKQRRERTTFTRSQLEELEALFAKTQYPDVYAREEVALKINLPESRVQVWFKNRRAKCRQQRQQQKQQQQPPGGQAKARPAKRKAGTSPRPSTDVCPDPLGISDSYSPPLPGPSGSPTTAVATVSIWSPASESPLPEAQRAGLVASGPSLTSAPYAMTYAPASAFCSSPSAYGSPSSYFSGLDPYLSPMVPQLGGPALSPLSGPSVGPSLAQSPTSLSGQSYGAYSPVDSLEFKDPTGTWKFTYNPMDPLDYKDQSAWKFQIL
# Chain of ETV1 (P50549 whole entry): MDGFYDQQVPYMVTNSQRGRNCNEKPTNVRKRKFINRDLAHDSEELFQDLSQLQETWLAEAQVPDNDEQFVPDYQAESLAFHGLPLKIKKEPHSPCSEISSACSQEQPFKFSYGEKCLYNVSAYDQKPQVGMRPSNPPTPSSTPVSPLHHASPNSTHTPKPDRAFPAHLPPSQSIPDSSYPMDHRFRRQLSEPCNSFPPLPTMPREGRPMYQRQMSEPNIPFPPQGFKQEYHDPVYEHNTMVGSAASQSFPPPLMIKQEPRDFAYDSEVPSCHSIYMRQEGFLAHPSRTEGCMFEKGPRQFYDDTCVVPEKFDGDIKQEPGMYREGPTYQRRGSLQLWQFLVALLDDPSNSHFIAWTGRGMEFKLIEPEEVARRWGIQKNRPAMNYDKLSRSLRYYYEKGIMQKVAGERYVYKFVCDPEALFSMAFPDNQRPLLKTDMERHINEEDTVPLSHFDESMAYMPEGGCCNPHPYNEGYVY
# Chain of ETV5 (P41161 whole entry): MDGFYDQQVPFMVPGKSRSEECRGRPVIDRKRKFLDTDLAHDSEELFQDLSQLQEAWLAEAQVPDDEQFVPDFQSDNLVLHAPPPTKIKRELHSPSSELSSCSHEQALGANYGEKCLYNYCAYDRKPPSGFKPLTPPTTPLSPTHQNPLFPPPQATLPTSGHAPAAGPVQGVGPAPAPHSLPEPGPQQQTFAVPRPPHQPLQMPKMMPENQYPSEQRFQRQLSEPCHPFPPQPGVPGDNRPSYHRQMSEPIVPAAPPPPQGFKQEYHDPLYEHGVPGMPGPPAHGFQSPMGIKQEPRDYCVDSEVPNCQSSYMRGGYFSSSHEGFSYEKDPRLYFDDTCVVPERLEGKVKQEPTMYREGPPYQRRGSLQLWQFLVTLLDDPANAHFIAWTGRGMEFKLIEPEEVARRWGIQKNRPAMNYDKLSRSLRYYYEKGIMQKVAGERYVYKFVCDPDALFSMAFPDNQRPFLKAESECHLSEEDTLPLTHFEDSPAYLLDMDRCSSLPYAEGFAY
# Chain of HSF1 (Q00613 whole entry): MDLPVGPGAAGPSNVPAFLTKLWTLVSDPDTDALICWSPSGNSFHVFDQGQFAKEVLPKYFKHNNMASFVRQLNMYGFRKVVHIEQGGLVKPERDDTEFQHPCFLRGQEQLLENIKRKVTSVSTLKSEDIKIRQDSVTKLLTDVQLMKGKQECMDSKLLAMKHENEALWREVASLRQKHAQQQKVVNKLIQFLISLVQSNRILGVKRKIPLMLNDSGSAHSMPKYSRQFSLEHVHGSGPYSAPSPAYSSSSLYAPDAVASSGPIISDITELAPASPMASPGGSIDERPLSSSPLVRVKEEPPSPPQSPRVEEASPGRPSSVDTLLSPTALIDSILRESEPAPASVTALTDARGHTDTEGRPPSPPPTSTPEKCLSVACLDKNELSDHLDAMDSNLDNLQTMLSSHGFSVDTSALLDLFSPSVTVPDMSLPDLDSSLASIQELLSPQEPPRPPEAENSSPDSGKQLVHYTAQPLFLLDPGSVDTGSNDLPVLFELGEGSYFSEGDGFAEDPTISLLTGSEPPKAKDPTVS
# Chain of ELF4 (Q99607 whole entry): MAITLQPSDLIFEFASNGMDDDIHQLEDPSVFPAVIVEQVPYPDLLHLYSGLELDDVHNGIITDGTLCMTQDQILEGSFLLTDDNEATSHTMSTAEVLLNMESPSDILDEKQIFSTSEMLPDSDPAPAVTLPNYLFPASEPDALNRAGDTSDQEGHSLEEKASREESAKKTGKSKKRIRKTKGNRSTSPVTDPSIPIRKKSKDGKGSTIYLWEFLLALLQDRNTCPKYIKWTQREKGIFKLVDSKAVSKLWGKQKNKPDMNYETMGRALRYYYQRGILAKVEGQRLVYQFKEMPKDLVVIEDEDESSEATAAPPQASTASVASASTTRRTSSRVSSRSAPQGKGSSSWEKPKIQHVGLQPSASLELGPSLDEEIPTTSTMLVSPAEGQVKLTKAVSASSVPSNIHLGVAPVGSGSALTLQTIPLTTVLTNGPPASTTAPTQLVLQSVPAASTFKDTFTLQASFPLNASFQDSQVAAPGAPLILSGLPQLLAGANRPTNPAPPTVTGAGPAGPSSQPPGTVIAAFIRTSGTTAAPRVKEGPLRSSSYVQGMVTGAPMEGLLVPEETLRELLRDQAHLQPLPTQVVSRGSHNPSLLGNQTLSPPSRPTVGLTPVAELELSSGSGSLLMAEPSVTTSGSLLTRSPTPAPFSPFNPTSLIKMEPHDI
# Chain of ETV6 (P41212 whole entry): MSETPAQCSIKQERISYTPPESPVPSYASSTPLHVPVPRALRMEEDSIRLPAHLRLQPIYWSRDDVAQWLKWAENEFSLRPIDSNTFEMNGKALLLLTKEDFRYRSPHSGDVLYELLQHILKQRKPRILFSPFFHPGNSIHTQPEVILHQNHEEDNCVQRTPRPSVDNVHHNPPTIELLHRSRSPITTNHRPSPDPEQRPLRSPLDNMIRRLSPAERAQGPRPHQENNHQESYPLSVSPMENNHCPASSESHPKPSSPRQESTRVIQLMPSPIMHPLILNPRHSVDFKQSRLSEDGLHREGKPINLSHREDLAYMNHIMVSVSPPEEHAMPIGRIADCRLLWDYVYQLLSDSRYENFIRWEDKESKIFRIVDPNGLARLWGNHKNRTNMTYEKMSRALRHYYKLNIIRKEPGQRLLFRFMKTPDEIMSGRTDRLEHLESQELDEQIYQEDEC
sequence,measurement,setting,value
ATGTCT,binding signal,[1],"1.27 fold enrichment (6-mer frequency, TF over GST control)"
same,binding signal,[2],"1.36 fold enrichment (6-mer frequency, TF over GST control)"
same,binding signal,[3],"1.17 fold enrichment (6-mer frequency, TF over GST control)"
same,binding signal,[4],"1.27 fold enrichment (6-mer frequency, TF over GST control)"
same,binding signal,[5],"1.28 fold enrichment (6-mer frequency, TF over GST control)"
same,binding signal,[6],"1.07 fold enrichment (6-mer frequency, TF over GST control)"
same,binding signal,[7],"1.26 fold enrichment (6-mer frequency, TF over GST control)"
same,binding signal,[8],"1.08 fold enrichment (6-mer frequency, TF over GST control)"
same,binding signal,[9],"1.18 fold enrichment (6-mer frequency, TF over GST control)"
same,binding signal,[10],"1.23 fold enrichment (6-mer frequency, TF over GST control)"
same,binding signal,[11],"1.38 fold enrichment (6-mer frequency, TF over GST control)"
same,binding signal,[12],"1.27 fold enrichment (6-mer frequency, TF over GST control)"
same,binding signal,[13],"1.28 fold enrichment (6-mer frequency, TF over GST control)"
same,binding signal,[14],"1.26 fold enrichment (6-mer frequency, TF over GST control)"
same,binding signal,[15],"1.12 fold enrichment (6-mer frequency, TF over GST control)"
same,binding signal,[16],"1.35 fold enrichment (6-mer frequency, TF over GST control)"
same,binding signal,[17],"1.26 fold enrichment (6-mer frequency, TF over GST control)"
same,binding signal,[18],"1.23 fold enrichment (6-mer frequency, TF over GST control)"
